7 compounds from PubChem BioAssay (Tox21) can be followed below.

Molecules are shown by their SMILES. A number with no mark means an inactive call. Inconclusive results are not listed. Activity calls are given as the source filed them. Unless noted, calls follow the shape of the dose curve; as a rule, active = well fitted curve in the direction sought with a large enough effect in the repeat runs; inconclusive = weak or mixed curves; inactive = no such curve, though single readings can be large; an effect the other way counts as inactive or inconclusive.

Test [1] in a line: A CellTox Green Cytotoxicity Assay to monitor cytotoxicity in HepG2 cells - 24 hour (AID 1224878). Also: nearly all actives have a fitted effect of over 45% in size. In a few lines: (§1)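 First, HepG2 cells (600/well) mixed with reagent were plated; second, after 5 h at 37 C they received compounds via pintool; third, fluorescence was measured at 0 h through 40 h at 8 h intervals.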
The nature of test [2]: A CellTox Green Cytotoxicity Assay to monitor cytotoxicity in HepG2 cells - 40 hour (AID 1224879). Also: nearly all actives have a fitted effect of over 40% in size. In a few lines: as §1
Test [3] can be described thus: A CellTox Green Cytotoxicity Assay to monitor cytotoxicity in HEK293 cells - 32 hour (AID 1224881). Also: nearly all actives have a fitted effect of over 40% in size. Summed up: (§2)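 Dead-cell fluorescence measured kinetically: asymmetric cyanine dye, HEK293, 600 cells/well, 5 h settle, 23 nL cpd/DMSO, 37 C, reads 0–40 h every 8 h.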
Test [4] in a line: A CellTox Green Cytotoxicity Assay to monitor cytotoxicity in HepG2 cells - 0 hour (AID 1224882). Also: nearly all actives have a fitted effect of over 35% in size. In a few lines:
as §1

Test [5] is described as follows: A CellTox Green Cytotoxicity Assay to monitor cytotoxicity in HepG2 cells - 32 hour (AID 1224883). Also: nearly all actives have a fitted effect of over 50% in size. Summed up: as §1
A short description of test [6]: A CellTox Green Cytotoxicity Assay to monitor cytotoxicity in HEK293 cells - 8 hour (AID 1224884). Also: nearly all actives have a fitted effect of over 35% in size. In a few lines:
as §2

Test [7] is described as follows: qHTS RealTime-Glo MT Cell Viability Assay in HepG2 cells - 16 hour (AID 1224885). Also: nearly all actives have a fitted effect of over 50% in size. In a few lines:
(§3)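 Viability was tracked continuously by NanoLuc luminescence from prosubstrate reduced by living HepG2 cells, at successive time points over 40 h of compound exposure. Cells with reagent were preincubated 5 h at 37 °C before compound addition.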

The nature of test [8]: qHTS RealTime-Glo MT Cell Viability Assay in HEK293 cells - 24 hour (AID 1224886). Also: top concentration of the series differs between compounds; nearly all actives have a fitted effect of over 50% in size. Summed up: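 Viability tracked continuously by luminescence as live cells reduce a prosubstrate for NanoLuc; HEK293 cells preincubated 5 h, compound-treated at 37 C, and read at 0, 8, 16, 24, 32 and 40 h.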
Background: In qHTS, concentration-response curves come from the screen itself.

Test [9] can be described thus: qHTS RealTime-Glo MT Cell Viability Assay in HEK293 cells - 8 hour (AID 1224887). Also: top concentration of the series differs between compounds; nearly all actives have a fitted effect of over 50% in size. In a few lines:
(§4)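 600 HEK293 cells per well, dispensed already mixed with RealTime-Glo MT reagents. Compound dosing came 5 h later. The same wells were read for luminescence at 0, 8, 16, 24, 32 and 40 h of exposure at 37 C.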

A short description of test [10]: A CellTox Green Cytotoxicity Assay to monitor cytotoxicity in HEK293 cells - 16 hour (AID 1224888). Also: nearly all actives have a fitted effect of over 35% in size. Summed up:
as §2

Test [11] is described as follows: qHTS RealTime-Glo MT Cell Viability Assay in HepG2 cells - 0 hour (AID 1224889). Also: nearly all actives have a fitted effect of over 50% in size. Also: potency is read from the fitted curve at half-maximal effect. Summed up: as §3
Test [12] can be described thus: A CellTox Green Cytotoxicity Assay to monitor cytotoxicity in HepG2 cells - 8 hour (AID 1224890). Also: nearly all actives have a fitted effect of over 45% in size. In a few lines:
as §1

Test [13] can be described thus: qHTS assay to identify small molecule antagonists of the estrogen receptor alpha (ER-alpha) signaling pathway using the BG1 cell line in the presence of 0.1 nM 17-beta-estradiol - cell viability counter screen (AID 1259241). Also: nearly all actives have a fitted effect of over 40% in size. In a few lines:
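Live-cell protease activity (CellTiter-Fluor fluorescence, 30 min) was read in the same wells after VM7Luc4E2 cells had been exposed to compounds with 0.1 nM 17beta-estradiol for 22 hr at 37C.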

The nature of test [14]: qHTS assay to identify small molecule antagonists of the androgen receptor (AR) signaling pathway using the MDA cell line in the presence of 0.5 nM R1881 - cell viability counter screen (AID 1259242). Also: nearly all actives have a fitted effect of over 45% in size. In a few lines:
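qHTS format. MDA-kb2 (MMTV-luc, AR/GR responsive) + cpd + 0.5 nM R1881 final, 16 hr 37C/0% CO2 → CellTiter-Fluor 30 min → fluorescence intensity.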

A short description of test [15]: qHTS assay to identify small molecule HDAC inhibitors (AID 1259364).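 Also: wild-type HCT-116 cells with endogenous class I/II HDAC activity; top concentration of the series differs between compounds; nearly all actives have a fitted effect of over 45% in size.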 In a few lines: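 Quantitative high-throughput format: overnight-seeded HCT-116 cells got compounds for 2 hr at 37C; HDAC-Glo I/II reagent added, 30 min RT, luminescence measured.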
A short description of test [16]: qHTS assay to identify small molecule HDAC inhibitors - cell viability counter screen (AID 1259365). In a few lines:
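HCT-116 (wild type), 1,500 cells/well, overnight 37C/5% CO2; compound in DMSO 2hr; CellTiter-Glo 30min RT; luminescence read.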

In test [17] the target is Estrogen receptor (Homo sapiens) (UniProt P03372). The test is described as follows: qHTS assay to identify small molecule antagonists of the estrogen receptor alpha (ER-alpha) signaling pathway using the BG1 cell line in the presence of 0.1 nM 17-beta-estradiol (AID 1259244). Also: nearly all actives have a fitted effect of over 50% in size. Summed up:
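Reporter is a stably transfected luciferase under four estrogen responsive elements in VM7Luc4E2 cells expressing native full-length ER-alpha; inhibition of 0.1 nM (final) 17beta-estradiol-driven signal over 22 h is read by luminescence.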

Test [18] is described as follows: qHTS assay to identify small molecule phospholipidosis (PLD) inducers (AID 1259344; active = well fitted curve in the direction sought with a large enough effect; an effect the other way counts as inactive or inconclusive). Summed up: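 Phospholipid accumulation was scored by imaging: fixed, Hoechst-counterstained HepG2 cells stained with LipidTOX Red after 24 h compound exposure at 37 C. Read-outs were pit count and pit intensity per well or per cell, with amiodarone and DMSO controls.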
A short description of test [19]: qHTS RealTime-Glo MT Cell Viability Assay in HEK293 cells - 0 hour (AID 1224880). In a few lines:
as §4

In test [20] the target is Androgen receptor (Homo sapiens) (UniProt P10275). The test is described as follows: qHTS assay to identify small molecule antagonists of the androgen receptor (AR) signaling pathway using the MDA cell line in the presence of 0.5 nM R1881 (AID 1259243). Also: nearly all actives have a fitted effect of over 50% in size. Summed up:
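Antagonist mode quantitative HTS in MDA-kb2 MMTV-luciferase cells, agonist R1881 at 0.5 nM final, 16 hr exposure at 37C and 0% CO2, luminescent detection.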

Sequence of Estrogen receptor (Homo sapiens) (P03372 whole entry, looked up): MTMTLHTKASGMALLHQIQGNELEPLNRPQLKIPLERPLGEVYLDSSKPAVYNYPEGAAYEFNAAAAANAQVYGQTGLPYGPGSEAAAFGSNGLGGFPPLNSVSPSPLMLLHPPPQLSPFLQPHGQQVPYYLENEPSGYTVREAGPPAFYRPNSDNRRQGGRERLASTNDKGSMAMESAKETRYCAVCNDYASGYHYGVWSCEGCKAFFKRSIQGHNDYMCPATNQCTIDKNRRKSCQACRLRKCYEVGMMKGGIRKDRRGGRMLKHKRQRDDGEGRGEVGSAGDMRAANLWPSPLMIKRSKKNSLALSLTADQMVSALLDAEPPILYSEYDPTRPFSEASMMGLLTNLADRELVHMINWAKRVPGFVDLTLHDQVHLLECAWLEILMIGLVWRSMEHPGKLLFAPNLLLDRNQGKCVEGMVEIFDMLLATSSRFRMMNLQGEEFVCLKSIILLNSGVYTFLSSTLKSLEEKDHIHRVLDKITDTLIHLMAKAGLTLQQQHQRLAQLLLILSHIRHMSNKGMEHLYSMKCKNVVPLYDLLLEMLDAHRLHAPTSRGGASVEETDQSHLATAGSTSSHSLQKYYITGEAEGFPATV
Sequence of Androgen receptor (Homo sapiens) (P10275 whole entry, looked up): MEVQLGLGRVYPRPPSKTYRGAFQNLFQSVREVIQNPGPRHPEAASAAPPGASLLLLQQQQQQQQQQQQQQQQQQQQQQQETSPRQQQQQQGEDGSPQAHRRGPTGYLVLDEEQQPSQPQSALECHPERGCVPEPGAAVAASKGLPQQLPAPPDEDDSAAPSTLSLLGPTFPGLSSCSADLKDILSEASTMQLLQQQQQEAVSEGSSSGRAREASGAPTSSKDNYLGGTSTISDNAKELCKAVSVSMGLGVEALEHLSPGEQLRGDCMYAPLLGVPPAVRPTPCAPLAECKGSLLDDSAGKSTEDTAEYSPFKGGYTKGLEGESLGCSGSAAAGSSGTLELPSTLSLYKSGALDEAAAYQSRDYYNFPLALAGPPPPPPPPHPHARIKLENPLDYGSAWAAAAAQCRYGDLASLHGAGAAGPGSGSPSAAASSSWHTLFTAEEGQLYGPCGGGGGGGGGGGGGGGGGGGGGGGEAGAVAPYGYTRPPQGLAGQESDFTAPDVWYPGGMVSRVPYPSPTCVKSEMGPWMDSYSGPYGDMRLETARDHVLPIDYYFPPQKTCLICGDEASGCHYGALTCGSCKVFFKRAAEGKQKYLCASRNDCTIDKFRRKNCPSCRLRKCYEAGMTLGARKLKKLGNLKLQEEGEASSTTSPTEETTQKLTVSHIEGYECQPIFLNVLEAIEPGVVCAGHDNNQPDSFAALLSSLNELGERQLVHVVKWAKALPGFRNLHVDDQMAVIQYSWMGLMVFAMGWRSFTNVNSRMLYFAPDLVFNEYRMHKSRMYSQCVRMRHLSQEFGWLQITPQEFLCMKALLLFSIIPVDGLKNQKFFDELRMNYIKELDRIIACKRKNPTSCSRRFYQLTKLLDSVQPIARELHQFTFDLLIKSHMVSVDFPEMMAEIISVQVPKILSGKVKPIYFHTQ

Regarding `CC1(C)CC(N)CC(C)(C)N1`, the Potency entry in [1], in test [2], in test [3], in [4], in [5] and in test [6] was “inactive” throughout. Further, the Potency entry in test [10], in test [11], in test [12] and in test [15] was “inactive” each time. In addition, the call in test [7], in test [8], in [9], in test [13], in [14] and in test [16] was inactive.

As for `COc1cnc(NS(=O)(=O)c2ccc(N)cc2)nc1`, the Potency result in test [1], in test [2], in [3], in [4], in [5] and in [6] was “inactive” in each case. In addition, the Potency result in [10], in [11], in [12], in test [18] and in test [15] was “inactive” throughout. Also, the compound was classed as inactive in test [7], in test [8], in test [9], in test [13], in [14] and in test [17]. In test [16], the compound was classed as inactive.

Turning to `N[C@H]1C(O)O[C@H](CO)[C@@H](O)[C@@H]1O` (stereo partly specified), the Potency entry in test [1], in test [19], in [3], in test [4], in test [5] and in test [6] was “inactive” throughout. Further, the Potency entry in [10], in test [11], in [12], in [20], in test [18] and in test [15] was “inactive” in each case. In addition, the compound was called inactive in test [7], in [8], in test [9], in test [13], in [14] and in test [17]. The compound was classed as inactive in test [16].

Regarding `CCC(C)SSC(C)CC` (stereo unspecified), the Potency result in test [1], in test [2], in test [3], in test [4], in test [5] and in test [10] was “inactive” throughout. The Potency result in [11], in test [12] and in test [15] was “inactive” throughout. Further, the compound was called inactive in [7], in [8], in [9], in [13], in [14] and in [16].

With `CC(C)(O)CCCC1=CCC(C=O)CC1` (stereo unspecified), the Potency result in [1], in test [2], in test [3], in [4], in [5] and in [6] was “inactive” in each case. Also, the Potency entry in [10] and in test [11] was “inactive” each time. In addition, the call in test [7], in test [8], in test [9], in [13], in test [14] and in test [17] was inactive. The outcome in [16] was inactive.

With `C[C@]12C=CC(=O)C=C1[C@@H](F)C[C@@H]1[C@@H]2[C@@H](O)C[C@@]2(C)[C@H]1CC[C@]2(O)C(=O)CO`, the Potency result in [1], in test [2], in test [3], in test [4], in test [5] and in [6] was “inactive” in each case. The Potency entry in [10], in [12], in [18] and in test [15] was “inactive” each time. Moreover, the outcome in test [7], in [8], in test [9], in [13], in test [14] and in test [16] was inactive. For the same compound, the Potency in [11] was 10.7 µM (active).

On to `O=C(OOC(=O)c1ccccc1)c1ccccc1`, for which the Potency entry in test [1], in [2], in test [3], in test [4], in [5] and in [6] was “inactive” throughout. The Potency entry in [10], in test [11], in test [12], in [18] and in test [15] was “inactive” throughout. For the same compound, the result in test [7], in [13], in [14], in test [17] and in test [16] was inactive.
